From PubChem BioAssay
Shown are actives, neighbours in structure and some others; about 21% of the full set was active somewhere.
Shiga inhibitor = Shiga toxin inhibition | inhibition, % at 38.7 µM | AID 2315 | Vero cells, Shiga toxin protein synthesis inhibition reporter | 9.2% of 290,000 active; in the data active = inhibition mostly above about 28%, no sharp cut-off; inactive = mostly below about 43%
Pf growth 96h = P. falciparum growth inhibition at 96 hours | P. falciparum luciferase reporter growth, 96 h | Potency, µM (titrated, usually from 28.7 µM), actives largely listed as inhibitors | 6.9% of 320,000 active | AID 504834
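Two parasite generations (96 h, 37 C, 5% CO2) of compound exposure in infected erythrocytes (0.05% parasitemia, 2% hematocrit). Luciferase-reporter P. falciparum; decreased luminescence indicates inhibited growth, aimed at apicoplast-acting delayed death.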
Pf growth 48h = P. falciparum growth inhibition at 48 hours (one generation) | P. falciparum luciferase growth in erythrocytes, 48 h | Potency, µM (top dose mostly 28.7 µM), actives largely listed as inhibitors | 5.9% of 310,000 active | AID 504832
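A one-generation exposure of luciferase-tagged malaria parasites in RPMI 1640/Albumax erythrocyte culture, 37 C and 5% CO2. Inhibition is inferred from decreased luminescence after adding detection reagent.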
CHX counter = affects cycloheximide protein synthesis inhibition readout, counter-screen | AID 2314 | cell reporter, cycloheximide protein synthesis inhibition counterscreen | 12% of 300,000 active | max response, %; in the data active = max response mostly above about 13%, no sharp cut-off; inactive = mostly below about 14%; note: read at 38.3 µM for the half of the compounds with a filed dose
A number is an active result; . = inactive; ? = inconclusive; / = no result shown; [ ] = dose if it differs, or a comment. Unless noted, calls come from the whole dose curve; as a rule, active = well fitted inhibition curve with a large enough effect; inconclusive = small, poorly fitted or top-dose-only effect, or another doubt; inactive = no such curve, though single readings can be large or run the other way.

SMILES	Shiga inhibitor	Pf growth 96h	Pf growth 48h	CHX counter
NC(=O)c1cnn(-c2ccc3ccccc3c2)c1N	.	.	.	23.6
Cc1nn2c(N3CCN(C4CCCC4)CC3)cc(C(C)(C)C)nc2c1-c1ccccc1	.	/	.	.
COC(=O)C1=C(C(=O)OC)[C@@H]2N(Cc3ccccc3)c3ccccc3[C@@]23C[C@@H](C(=O)OC)N=C3N1	.	.	.	.
Cc1cc(SCc2ccc(Cl)cc2)nc(=O)[nH]1	.	?	.	16
CC(C)Cc1nnc(NC(=O)C2CCCC2)s1	.	.	.	24.1
CC(=Nc1ccc(O)cc1)c1sc2ccccc2c1O	95.1	.	.	47.8
CCCN1CCC(=O)N([C@H](CSc2ccc(C)cc2)CC(C)C)CC1	62	.	?	71
Cc1ccc(CCNC(=O)CNC(=S)N(Cc2ccccc2)Cc2cccnc2)cc1	.	.	?	.
CNC(=S)N(Cc1cc2cc(C)ccc2n2nnnc12)CC(C)(C)CN(C)C	.	5.9µM	?	.
O=C(NC1CC1)c1ccc2c(Cl)c3c(nc2c1)CCCC3	67.9	.	.	22.8
COc1cccc(-c2nc(NCc3cccnc3)c3ccccc3n2)c1O	.	?	12µM	19
COc1ccccc1OC[C@H](O)COC(N)=O	/	.	.	/
O=C(O)C1CCN(C(=O)COc2ccc(Br)cc2)CC1	.	.	.	.
CC(=O)NC(=S)NNC(=O)COc1ccc(Br)cc1	.	.	.	21
CC(C)CCNC(=O)C1(O)c2ccccc2NC(=O)N1c1ccc(Cl)cc1 (stereo not given)	.	.	.	10
CCn1nnc(NC(=O)c2ccc(C(C)(C)C)cc2)n1	.	.[5.75 µM]	2.9µM	36
COc1ccc(Cl)cc1NC(=O)CN(C)C(=O)c1cc(-c2ccncc2)nc2ccccc12	/	5.2µM	9.3µM	/
CN(C)c1ccc(C(=O)/C=C/c2ccco2)cc1	112	.	.	50
CC(=O)c1ccccc1NC(=O)COC(=O)CN1C(=O)C2CCCCC2C1=O (stereo not given)	/	.	.	/
COc1ccc(-n2nc3c(c2NC(=O)C(C)Oc2ccccc2)CS(=O)(=O)C3)cc1 (stereo not given)	.	9.28µM	.	.
C[C@H](O)CC1=C[C@H](O)[C@@H](C)OC1=O	.	.	.	.
C=CCNC(=S)N/N=C(\C)c1ccccn1	.	0.0029µM	/	.
O=C(c1ccc(S(=O)(=O)NCc2ccco2)cc1)N1CCCC1	.	.	.	.
COc1ccc(/C=C(\C#N)C(=O)Nc2ccccn2)cc1	.	.	.[0.00184 µM]	21
CC1(C)CC(=O)C2=C(C1)OC(N)=C(C#N)C2c1cn(-c2ccccc2)nc1-c1ccc(F)cc1 (stereo not given)	.	?	.	.
SMILES	Shiga inhibitor	Pf growth 96h	Pf growth 48h	CHX counter
Nc1ccc(Nc2nc(-c3ccncc3)cs2)cc1	.	/	.	34.0
CC(=O)Nc1ccc(NC(=O)CCc2c(C)noc2C)cc1	/	.	?	/
Cc1[nH]c2ccc(C(=O)OCCN(C)C)cc2c1C	.	4.7µM	.	.
O=C(O)c1ccc2c(c1)C(=O)N([C@H](Cc1cccc3ccccc13)C(=O)O)C2=O	.	.	.	.
O=C(CSCc1cccc(Br)c1)N=Nc1c(O)[nH]c2ccccc12	.	.	.	.
COc1cccc(C2OC(=O)c3ccccc3N2C(C)=O)c1OC(C)=O (stereo not given)	.	12µM	.	.
CCc1nnc(NC(=O)CC23CC4CC(CC(Br)(C4)C2)C3)s1	.	.	.	.
COc1ccccc1CNC(=O)CCc1ccccc1	.	?	.	.
COc1cccc(CNC(=O)C2CCC(CNS(=O)(=O)c3cccc4cccnc34)CC2)c1 (stereo not given)	.	?	?	.
CN(C(=O)Cn1nc(Cl)ccc1=O)C1CCCN(Cc2ccccc2F)C1 (stereo not given)	.	.	.	.
C(=N\Nc1ccc(-n2ccnc2)nn1)/c1ccccc1	.	/	.	.
O=C(Nc1ccc(N2CCCC2)c(S(=O)(=O)Nc2cccc(C(F)(F)F)c2)c1)c1cccs1	.	15µM	?	.
O=C(/C=C/c1ccco1)NC(=S)Nc1ccccn1	109	/	.	56
O=C(NN1CCN(Cc2ccccc2)CC1)c1ccc(Cl)cc1	.	.	.	.
Cc1ccc2cc(CN(Cc3ccco3)C(=O)NC3CCCCC3)c(=O)[nH]c2c1C	.	.	11.7µM	.
O=C(Nc1ccccc1F)N(Cc1ccc(F)cc1)Cc1nc2ccccc2c(=O)[nH]1	.	?	.	.
CSc1nsc(SCC(=O)Nc2cccc(C(C)=O)c2)n1	.	/	.	.
COc1ccc(CCNC(=O)c2cc3c(=O)n4cccc(C)c4nc3n(CCCN3CCOCC3)c2=N)cc1	.	?	?	.
COCCNC(=O)COc1ccc(Br)cc1Cl	.	.	/	33
COc1ccc(/C=C2/NC(=O)N(CC(=O)Nc3cccc(C)c3)C2=O)cc1O	.	.	.	.
CC(=O)Nc1ccc(NC(=O)CCC(=O)OCC(=O)c2ccc(F)cc2)cc1	.	.	.	.
COc1ccc2nc(N3C(=O)C(O)=C(C(=O)c4ccco4)C3c3ccc(C)o3)sc2c1 (stereo not given)	/	.	.	/
Cc1cc(NC(=O)CCCN2C(=O)/C(=C\c3cccs3)SC2=S)no1	.	.	.	.
COc1ccc(CNC(=O)[C@@H](C)NC(=O)C2CCN(C(=O)[C@@H](N)CCSC)CC2)cc1	.	.	.	.
Cc1ccc(N=Nc2c(N)nn(-c3ccccc3)c2N)cc1	91	.	.	63
SMILES	Shiga inhibitor	Pf growth 96h	Pf growth 48h	CHX counter
CCOc1ncccc1C(=O)NNC(=O)c1ccc(NS(=O)(=O)c2cccs2)cc1	/	.	.	/
Cc1nn(Cc2ccc(F)cc2)c(C)c1NC(=O)CCCn1nc([N+](=O)[O-])cc1C	.	.	.	.
CCCc1cc(N2CCN(c3ccccn3)CC2)n2nc(C)c(-c3ccccc3)c2n1	.	?	/	.
COc1ccc(C(=O)N/N=C/c2ccc(OC)c(CN3CCc4cc(OC)c(OC)cc4C3C)c2)cc1 (stereo not given)	.	.	9.3µM	.
O=C(O)c1cccc(Cn2c(Cl)c(/C=N/NC(=O)c3ccco3)sc2=O)c1	27	.	.	33
CSCC(=O)N1CCC(n2nccc2NC(=O)CCCc2ccccc2)CC1	.	.	.	21
CC(C(=O)N1CCCCCC1)c1ccc([N+](=O)[O-])cc1 (stereo not given)	.	.	.	.
Clc1ccc(CO/N=C2\CCCc3nonc32)c(Cl)c1	.	.	.	.
O=[N+]([O-])c1cccc(OCC(O)CN2CCN(S(=O)(=O)c3cc(Cl)ccc3Cl)CC2)c1 (stereo not given)	.	10.4µM	?	.
Cc1cc2c(nc1C)CCCN2C[C@@H](C)O/N=C1/[C@H]2CCn3c(=O)n(-c4ccccc4)c(=O)n3[C@H]2[C@H](O)[C@@H]2O[C@H]12	.	13.1µM	?	.
Cc1ccc2cc(C(c3nnnn3C(C)(C)C)N3CCCC3)c(=O)[nH]c2c1C (stereo not given)	.	/	3.3µM	.
CSc1ccc(S(=O)(=O)NCC(=O)OCC(=O)N2CCCC2=O)cc1[N+](=O)[O-]	/	.	.	/
C=CCc1ccccc1OCC(O)CN(CC)CC (stereo not given)	.	?	/	.
COc1cccc(NC(=O)NCc2c(-c3ccccc3)noc2C)c1	.	.	?	.
O=C(Nc1ccc(C2=NCCN2)cc1)c1ccc(C(=O)Nc2ccc(C3=NCCN3)cc2)c(Cl)c1	.	?	0.52µM	.
CC(=O)c1sc2nc(C)cc(C)c2c1N	.	?	.	.
CCn1nc(C)c(/C=C2\CCCC3=C2OC(N)=C(C#N)C3c2c(C)nn(CC)c2C)c1C (stereo not given)	.	.	10µM	.
Cc1ccc2c(c1)NC(=O)C(CC(=O)Nc1ccc(Br)c(C)c1)O2 (stereo not given)	.	.	.	.
CCOc1ccc(N2C(=O)CC(SC(=NC)Nc3ccc4c(c3)OCO4)C2=O)cc1 (stereo not given)	.	.	/	.
